# Records with an inconclusive call do not appear. The source made the active and inactive calls. Unless noted, calls follow the shape of the dose curve; as a rule, active = well fitted inhibition curve with a large enough effect; inconclusive = small, poorly fitted or top-dose-only effect; inactive = flat fitted curve, though single readings scatter.
# Key:
# [1] = qHTS for identification of novel therapeutic agents for treatment of microphthalmiaassociated transcription factor (MiT) renal cell carcinoma (RCC) (AID 1963991; calls by dose curve;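 as to z-score: curves scaled with 100% = DMSO viability and 0% = empty wells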); details: CellTiter-Glo, 48 h; for Potency: active = Z-AUC below -0.8 in all three lines; for z-score: stronger effect = lower value
# Outline: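 UOK109/UOK124/UOK145 (TFE3 fusions, three partners); 500 cells/well; MIPE v4.0, 1912 cpds, 11 conc.; 48 h, 37 C; CellTiter-Glo, 15 min RT; lum. Norm.: DMSO 100%, empty 0%.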
# 3D7 = experiment: qHTS profiling for inhibitors of Plasmodium falciparum proliferation (AID 504749); also: nearly all actives have a fitted effect of over 60% in size; details: P. falciparum in erythrocytes, SYBR Green DNA, 72 h; series mostly up to 28.7 µM
# Outline: (§1)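 Three-day growth assay of blood-stage parasites in erythrocytes (0.3% parasitemia, 2.5% hematocrit) at 37 C, 5% CO2, quantified by SYBR Green DNA staining after overnight detergent lysis.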
# 7G8 = experiment: as above; details: P. falciparum in erythrocytes, SYBR Green DNA, 72 h; series mostly up to 28.7 µM
# Outline: as §1
# AA1029 = experiment: as above; details: P. falciparum in erythrocytes, SYBR Green DNA, 72 h; series mostly up to 28.7 µM
# Outline: as §1
# AS120 = experiment: as above; details: P. falciparum in erythrocytes, SYBR Green DNA, 72 h; series mostly up to 28.7 µM
# Outline: as §1
# ATS189 = experiment: as above; details: P. falciparum in erythrocytes, SYBR Green DNA, 72 h; series mostly up to 28.7 µM
# Outline: as §1
# ATS95 = experiment: as above; details: P. falciparum in erythrocytes, SYBR Green DNA, 72 h; series mostly up to 28.7 µM
# Outline: as §1
# C2A = experiment: as above; details: P. falciparum in erythrocytes, SYBR Green DNA, 72 h; series mostly up to 28.7 µM
# Outline: as §1
# CP185 = experiment: as above; details: P. falciparum in erythrocytes, SYBR Green DNA, 72 h; series mostly up to 28.7 µM
# Outline: as §1
# CP191 = experiment: as above; details: P. falciparum in erythrocytes, SYBR Green DNA, 72 h; series mostly up to 28.7 µM
# Outline: as §1
# CP192 = experiment: as above; details: P. falciparum in erythrocytes, SYBR Green DNA, 72 h; series mostly up to 28.7 µM
# Outline: as §1
# CP194 = experiment: as above; details: P. falciparum in erythrocytes, SYBR Green DNA, 72 h; series mostly up to 28.7 µM
# Outline: as §1
# CP201 = experiment: as above; details: P. falciparum in erythrocytes, SYBR Green DNA, 72 h; series mostly up to 28.7 µM
# Outline: as §1
# CP203 = experiment: as above; details: P. falciparum in erythrocytes, SYBR Green DNA, 72 h; series mostly up to 28.7 µM
# Outline: as §1
# CP211 = experiment: as above; details: P. falciparum in erythrocytes, SYBR Green DNA, 72 h; series mostly up to 28.7 µM
# Outline: as §1
# CP215 = experiment: as above; details: P. falciparum in erythrocytes, SYBR Green DNA, 72 h; series mostly up to 28.7 µM
# Outline: as §1
# CP217 = experiment: as above; details: P. falciparum in erythrocytes, SYBR Green DNA, 72 h; series mostly up to 28.7 µM
# Outline: as §1
# CP237 = experiment: as above; details: P. falciparum in erythrocytes, SYBR Green DNA, 72 h; series mostly up to 28.7 µM
# Outline: as §1
# CP238 = experiment: as above; details: P. falciparum in erythrocytes, SYBR Green DNA, 72 h; series mostly up to 28.7 µM
# Outline: as §1
# [2] = TFE3-RCC UOK109 viability, measured here: UOK109 Z-AUC
# [3] = TFE3-RCC viability, measured here: UOK124 Z-AUC
# [4] = TFE3-RCC viability, measured here: UOK145 Z-AUC
# Potency is read from the fitted curve at half-maximal effect.
smiles,measurement,setting,value
CN[C@@H]1C[C@H]2O[C@@](C)([C@H]1OC)n1c3ccccc3c3c4c(c5c6ccccc6n2c5c31)C(=O)N[C@H]4O,Potency,[1]; TFE3-RCC UOK109 viability,1480 nM (active)
same,z-score,[1]; [2],-1.4
same,z-score,[1]; [3],-2.32
same,z-score,[1]; [4],-1.88
OCC(O)C(O)C(O)CO (stereo unspecified),z-score,[1]; [2],0.353
same,z-score,[1]; [3],0.172
same,z-score,[1]; [4],0.47
same,Potency,3D7,inactive
same,Potency,7G8,inactive
same,Potency,AA1029,inactive
same,Potency,AS120,inactive
same,Potency,ATS189,inactive
same,Potency,ATS95,inactive
same,Potency,C2A,inactive
same,Potency,CP185,inactive
same,Potency,CP191,inactive
same,Potency,CP192,inactive
same,Potency,CP194,inactive
same,Potency,CP201,inactive
same,Potency,CP203,inactive
same,Potency,CP211,inactive
same,Potency,CP215,inactive
same,Potency,CP217,inactive
same,Potency,CP237,inactive
same,Potency,CP238,inactive
OC[C@@H](O)[C@@H](O)[C@H](O)[C@@H](O)CO,z-score,[1]; [2],0.602
same,z-score,[1]; [3],0.356
same,z-score,[1]; [4],0.716
C[C@]12C=CC(=O)N[C@@H]1CC[C@H]1[C@H]3CC[C@@H](C(=O)Nc4cc(C(F)(F)F)ccc4C(F)(F)F)[C@@]3(C)CC[C@@H]12,z-score,[1]; [2],0.94
same,z-score,[1]; [3],0.86
same,z-score,[1]; [4],0.116
CCCCCCCCCCCC(CC1OC(=O)C1CCCCCC)OC(=O)C(CC(C)C)NC=O (stereo unspecified),z-score,[1]; [2],0.558
same,z-score,[1]; [3],-0.129
same,z-score,[1]; [4],0.669
same,Potency,3D7,1120 nM (active)
same,Potency,7G8,2510 nM (active)
same,Potency,AA1029,447 nM (active)
same,Potency,AS120,316 nM (active)
same,Potency,ATS95,794 nM (active)
same,Potency,C2A,562 nM (active)
same,Potency,CP185,708 nM (active)
same,Potency,CP191,562 nM (active)
same,Potency,CP192,inactive
same,Potency,CP194,9530 nM (active)
same,Potency,CP201,inactive
same,Potency,CP217,2240 nM (active)
same,Potency,CP237,794 nM (active)
same,Potency,CP238,708 nM (active)
O=C1c2c(O)cccc2[C@@H]([C@@H]2O[C@H](CO)[C@@H](O)[C@H](O)[C@H]2O)c2cc(CO)cc(O)c21,z-score,[1]; [2],0.509
same,z-score,[1]; [3],0.726
same,z-score,[1]; [4],0.571
O=C(O)[C@H](CC(=O)N1C[C@@H]2CCCC[C@H]2C1)Cc1ccccc1,z-score,[1]; [2],0.946
same,z-score,[1]; [3],0.446
same,z-score,[1]; [4],0.344
CON=C(C(=O)N[C@@H]1C(=O)N2C(C(=O)O)=C(Cn3ccc(=N)n3CCO)CS[C@H]12)c1csc(N)n1,z-score,[1]; [2],1.44
same,z-score,[1]; [3],0.0348
same,z-score,[1]; [4],0.881
CC(=O)OCC(=O)[C@@]1(O)CC[C@H]2[C@@H]3CCC4=CC(=O)CC[C@]4(C)[C@@H]3C(=O)C[C@@]21C,z-score,[1]; [2],-0.147
same,z-score,[1]; [3],0.413
same,z-score,[1]; [4],0.581
Cc1cc(-c2nnc3n2CCCCC3)c(C)n1-c1ccccc1,z-score,[1]; [2],0.931
same,z-score,[1]; [3],0.469
same,z-score,[1]; [4],0.656
NC[C@H]1O[C@H](O[C@H]2[C@@H](O)[C@@H](O[C@H]3O[C@H](CO)[C@@H](O)[C@H](N)[C@@H]3O)[C@H](N)C[C@@H]2N)[C@H](N)C[C@H]1O,z-score,[1]; [2],2.03
same,z-score,[1]; [3],0.18
same,z-score,[1]; [4],1.86
NC(=O)c1ncn([C@@H]2O[C@H](CO)[C@@H](O)[C@@H]2O)c1N,z-score,[1]; [2],0.684
same,z-score,[1]; [3],0.695
same,z-score,[1]; [4],0.605
N[C@H]1CN(c2c(F)cc3c(=O)c(C(=O)O)cn(C4C[C@@H]4F)c3c2Cl)CC12CC2 (stereo partly specified),z-score,[1]; [2],0.717
same,z-score,[1]; [3],1.4
same,z-score,[1]; [4],-0.145
CC[C@H](CC[C@@H](C)[C@H]1CC[C@H]2[C@@H]3CC=C4C[C@@H](O)CC[C@]4(C)[C@@H]3CC[C@]12C)C(C)C,z-score,[1]; [2],0.368
same,z-score,[1]; [3],0.916
same,z-score,[1]; [4],0.197
O=C1NC(=O)[C@@H](c2cn3c4c(cccc24)CCC3)[C@H]1c1c[nH]c2ccccc12,Potency,[1]; TFE3-RCC UOK109 viability,935 nM (active)
same,z-score,[1]; [2],-1.28
same,z-score,[1]; [3],-0.931
same,z-score,[1]; [4],-1.11
Cc1[nH]c(C=C2C(=O)Nc3ccccc32)c(C)c1CCC(=O)O,Potency,[1]; TFE3-RCC UOK109 viability,833 nM (active)
same,z-score,[1]; [2],-1.41
same,z-score,[1]; [3],-0.97
same,z-score,[1]; [4],-1.35
COc1cccc2c1C(=O)c1c(O)c3c(c(O)c1C2=O)C[C@@](O)(C(C)=O)C[C@H]3O[C@H]1C[C@H](N)[C@H](O)[C@H](C)O1,Potency,[1]; TFE3-RCC UOK109 viability,296 nM (active)
same,z-score,[1]; [2],-1.65
same,z-score,[1]; [3],-2.33
same,z-score,[1]; [4],-1.35
C=CC(=O)Nc1cccc(Nc2nc(NC3CCC(N(C)C)CC3)nc3c2ncn3C(C)C)c1 (stereo unspecified),Potency,[1]; TFE3-RCC UOK109 viability,46.9 nM (active)
same,z-score,[1]; [2],-3.03
same,z-score,[1]; [3],-0.935
same,z-score,[1]; [4],-1.36

# From PubChem BioAssay (NCATS)
